Assay outcomes: PubChem, Broad Institute
Shn3 inh set2 – reduction of Shn3 3'UTR firefly luciferase signal, primary screen, Schnurri-3 inhibitor project, cell-based, Clone20 osteoblasts, set 2; inhibition, % at 12.5 µM; 360,000 compounds, 0.52% hits; AID 588674, 2011; Clone20 osteoblast Shn3 3'UTR firefly luciferase, 24 h;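 active means mean inhibition of at least 75% with every replicate also reaching 75%; inconclusive means mean inhibition at least 75% but some replicate below; inactive means mean inhibition below 75%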
MITF TRPM1 inh – inhibitors of MITF-dependent TRPM1 promoter reporter, primary screen, cell-based, SK-MEL-5, single point, luciferase; SK-MEL-5 TRPM1 promoter luciferase, 24 h; inhibition, % at 12.5 µM; 330,000 compounds, 0.83% hits; AID 488899, 2010;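 active means mean inhibition across replicates of 60% or more, whatever share of single replicates reaches that level; inconclusive means some that reach 60%, reason not given; inactive means mean inhibition across replicates below 60%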
EBV LMP1 NFkB – EBV LMP1-driven NF-kappaB luciferase reporter inhibitors, primary screen, cell-based, luminescence, single point. LMP1-induced NF-kappaB luciferase reporter cells. 350,000 compounds, 0.69% hits. inhibition, % at 12.5 µM. AID 504558, 2011; in the data active means inhibition above about 41%; inconclusive means no clear call, values can overlap the other calls
PAX8 inh HTS – inhibitors of PAX8-driven TPO luciferase reporter, primary screen, RMG-I cells, single concentration; SteadyGlo, 24 h; inhibition, % at 12.6 µM; 360,000 compounds, 1.2% hits; AID 652154, 2013;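 active means mean replicate inhibition at least 60% with every replicate also reaching 60%; inconclusive means only one of the two criteria is met; inactive means mean below 60% and not all replicates reaching 60%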;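 further: luciferase light reporting Pax8 driven TPO promoter activity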
EWS-Fli inh – EWS/Fli-driven NR0B1 reporter inhibitors, primary screen, A673 cells, NR0B1 luciferase, luminescence, MLPCN library. viability-normalised. AID 651661, 2012. inhibition, % at 12.6 µM. 350,000 compounds, 0.67% hits;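 active means mean inhibition of at least 50% after viability correction, with every replicate also passing that limit; inconclusive means mean reaches 50% but only one of two replicates passes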;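 further: firefly luciferase signal divided by Alamar Blue viability fluorescence both relative to DMSO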
LGR2 inh – inhibitors of bursicon-induced LGR2 CRE-luciferase signal, primary screen, cell-based, HEK293, CRE-luciferase reporter, bursicon stimulation; AID 720647, 2013; bursicon-stimulated, 4 h; Drosophila bursicon receptor LGR2 (rickets); 380,000 compounds, 0.35% hits; inhibition, % at 9.99 µM;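 active means drop in luminescence signal, shown as inhibition above about 50% in the replicate tests, limit read from the data, passing the limit was not always enough; inconclusive means probably only some replicates passing the limit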;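 further: agonist challenge used bursicon conditioned medium at about half maximal strength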
A number is an active result; n = inactive; u = inconclusive; x = not tested or not shown; ! = a repeat was not active. Only some compounds are listed: those with a hit (about 2.2% of all), similar ones and a draw of the others.

SMILES | Shn3 inh set2 | MITF TRPM1 inh | EBV LMP1 NFkB | PAX8 inh HTS | EWS-Fli inh | LGR2 inh
CO[C@@H]1CN(C)C(=O)c2ccc(NC(=O)C3CCOCC3)cc2OC[C@H](C)N(C(=O)c2ccccc2)C[C@H]1C | x | x | x | n | n | n
C[C@H](CO)N1C[C@H](C)[C@H](CN(C)Cc2ccncc2)Oc2ncc(C#Cc3ccncc3)cc2C1=O | x | x | x | x | n | n
Nc1ccn([C@H]2C[C@H](O)[C@@H](CO)O2)c(=O)n1 | n | n | n | n | n | n
N#C[C@H]1[C@@H](c2ccccc2-c2cccc(F)c2)[C@@H](CO)N1C(=O)CN1CCOCC1 | x | x | x | x | n | n
O=C(Nc1ccc2c(c1)OCCO2)c1ccccn1 | n | n | 48 | n | n | 77
COc1cccc(-c2ccc3c(c2)[C@@H]2[C@@H](CCN2C(=O)c2ccccc2F)[C@H](CO)N3C)c1 | x | x | x | 72 | n | n
CO[C@@H]1CN(C)C(=O)c2ccc(NC(=O)Nc3cccc(Cl)c3)cc2OC[C@@H](C)NC[C@H]1C | x | x | x | n | n | n
CCN(Cc1ccccc1)S(=O)(=O)c1ccc(C(=O)N(CCCN(C)C)c2nc3cc(OC)ccc3s2)cc1 | n | 63 | n | n | n | n
Cc1ccc(N/C(N)=N/c2nc(C)cc(N3CCCCC3)n2)c(C)c1 | 96.3 | n | n | n | n | 67.3
CCCc1cn(CC[C@H]2CC[C@H](NS(=O)(=O)c3ccc(-c4ccccc4)cc3)[C@@H](CO)O2)nn1 | x | x | x | n | n | n
CN(C)C(=O)c1ccc(-c2ccc(C3[C@@H]4CN(Cc5nccs5)C[C@H]3N4)cc2)cc1 (some centres not stated) | x | x | x | n | 53! | n
CCN(C(=O)c1cc(OC)c(OC)c(OC)c1)C1CCCCC1 | n | x | 48 | n | n | n
C[C@H]1CCCCO[C@@H](CN(C)C(=O)c2ccccc2)[C@@H](C)CN([C@@H](C)CO)C(=O)c2cc(NC(=O)C3CCCCC3)ccc2O1 | x | x | x | n | n | n
O=C(N[C@H]1CC[C@@H](CC(=O)N2CCc3ccccc3C2)O[C@@H]1CO)C1CCOCC1 | x | x | x | n | n | n
C/C=C/c1cnc2c(c1)C(=O)N([C@H](C)CO)C[C@H](C)[C@H](CN(C)Cc1cncnc1)O2 | x | x | x | x | n | n
O=C(c1ccco1)N1N=C(c2cccs2)CC1c1ccc(F)cc1 (configuration not stated) | n | n | n | x | x | x
Cc1ccc(S(=O)(=O)Nc2ccc3c(c2)C(=O)N([C@H](C)CO)C[C@@H](C)[C@H](CN(C)C(=O)Nc2c(C)noc2C)O3)cc1 | x | x | x | n | n | n
COc1cc(C(=O)NCc2cc(C)nc3ccccc23)cc(OC)c1OC | n | n | n | n | n | n
COc1ccc(C(=O)Nn2c(C)nc3ccccc3c2=O)cc1 | n | n | n | n | n | n
CO[C@@H]1CN(C)C(=O)c2cc(NC(=O)c3nc4ccccc4s3)ccc2OC[C@H](C)NC[C@H]1C | x | x | x | 84 | n | n
CNC(=S)N1N=C(c2cccs2)CC1c1ccc(F)cc1 (configuration not stated) | n | n | 49.6 | n | n | n
NNC(=O)c1ccc(CSc2cccc3cccnc23)cc1 | n | n | n | n | n | x
Cc1cc(N2CCN(c3ccc([N+](=O)[O-])c4cccnc34)CC2)c2ccccc2n1 | n | 76 | n | x | x | x
C=CCN1C(=O)/C(=C/c2ccc(OC(C)=O)c(OCC)c2[N+](=O)[O-])SC1=S | n | n | n | 100 | n | n
CCOc1ccc(C(C)=O)cc1COc1cccnc1[N+](=O)[O-] | n | n | 50.8 | n | x | n
SMILES | Shn3 inh set2 | MITF TRPM1 inh | EBV LMP1 NFkB | PAX8 inh HTS | EWS-Fli inh | LGR2 inh
O=C(N/N=C\c1c(O)ccc2ccccc12)c1ccc(Cn2cccn2)o1 | 89.1 | n | n | 67.3 | x | n
O=C(Nc1nnc(SCC(=O)N2CCCc3ccccc32)s1)c1cccc2ccccc12 | n | n | n | n | 87.6 | n
Cc1cc(C(=O)Nc2ccc3c(c2)C(=O)N(C)[C@@H]2CC[C@@H](CC(=O)NC4CCCC4)O[C@H]2CO3)no1 | x | x | x | n | n | n
C[C@H](CO)N1C[C@H](C)[C@H](CN(C)S(=O)(=O)c2ccccc2)OCCCC[C@H](C)Oc2ccc(NC(=O)Nc3ccc(C(F)(F)F)cc3)cc2C1=O | x | x | x | 74.4 | n | n
COc1ccc2c3c([nH]c2c1)[C@H](CO)N(S(=O)(=O)c1cn(C)cn1)CC31CCN(CC2CCCC2)CC1 | x | x | x | n | n | n
COc1ccc(S(=O)(=O)Nc2ccc3c(c2)CC(=O)N([C@H](C)CO)C[C@@H](C)[C@H](CN(C)Cc2ccncc2)O3)cc1 | x | x | x | n | n | n
Cc1cccc(NC(=O)CCc2ccc(N3C(N)=NC(N)=NC3(C)C)cc2)c1 | n | x | n | 65 | u | n
COc1ccc(CN(C)C[C@H]2OCCCC[C@@H](C)Oc3ccc(NC(=O)Nc4ccc(F)cc4)cc3C(=O)N([C@H](C)CO)C[C@H]2C)cc1 | x | x | x | n | 67 | n
COc1ccccc1S(=O)(=O)N1CC[C@H]2[C@@H](CO)N(C)c3ccc(-c4ccc(C#N)cc4)cc3[C@H]21 | x | x | x | 107 | n | n
CN1C(=O)c2cc(NC(=O)Nc3cccc(Cl)c3)ccc2OC[C@@H]2O[C@@H](CC(=O)NCCc3ccncc3)CC[C@H]21 | x | x | x | 74 | n | n
Nc1cc2nsnc2cc1Br | n | 70 | n | x | x | x
COc1cc(NC(=O)Cn2ncc(Cl)c(Cl)c2=O)c(C)cc1[N+](=O)[O-] | 97 | 103 | 81 | 91 | 76 | 105
O=C(Nc1ccccn1)c1onc2c1CCCC2 | n | n | 41 | x | x | 79
C=CCNC(=O)[C@H]1[C@@H]2C(=O)O[C@@H](c3ccccc3)[C@@H](c3ccccc3)N2[C@@H](c2ccc(O)cc2)[C@]12C(=O)N(C(=O)OCCOC)c1ccc(C#CCC(C(=O)OC)C(=O)OC)cc12 | x | x | x | n | n | x
O=C1N=C(N2CCC(Cc3ccccc3)CC2)S/C1=C/c1cn[nH]c1-c1ccccc1 | n | n | n | n | x | x
COc1ccc(-c2ccc3c(c2)[C@H]2[C@H](CCN2C(=O)NC2CCCCC2)[C@H](CO)N3C)cc1 | x | x | x | n | n | n
CC(=Nc1ccccc1)C1=C(O)C(Cc2ccc(O)cc2)NC1=O (configuration not stated) | n | n | n | 67 | n | n
C/C(=N\NC(=O)c1c[nH]c2ccccc12)c1ccccn1 | n | n | n | n | n | n
Cc1cc(C)c2c(N)c(C(=O)Nc3ncc(C)s3)sc2n1 | n | 88 | 77 | 104 | x | x
COC(=O)c1c(NC(=O)Cc2ccccc2)sc2c1CCN(C(C)C)C2 | n | x | n | n | n | n
CCS(=O)(=O)c1ncc(Cl)c(C(=O)Nc2ccc(C)cc2)n1 | n | 69.7 | n | 100.5 | 64.8 | n
COc1ccc(S(=O)(=O)N2CCN(CC(=O)Nc3ccc(C)c(F)c3)CC2)cc1 | n | n | 50 | x | x | n
